# Source: ChEMBL document CHEMBL1157539, “Thousands of chemical starting points for antimalarial lead identification” (Nature, 2010)
# Legend:
# Format in all cases: functional
# Plasmodium falciparum [1] = assay: GSK_TCMDC: Inhibition of Plasmodium falciparum 3D7 in whole red blood cells, using parasite LDH activity as an index of growth. Test compounds present at 2uM
# Plasmodium falciparum [2] = assay: GSK_TCMDC: Inhibition of Plasmodium falciparum Dd2 in whole red blood cells, using parasite LDH activity as an index of growth. Test compounds present at 2uM
# HepG2 = assay: GSK_TCMDC: Percent inhibition of human HepG2 cell line. Test compounds present at 10uM.
Compound,Inhibition (Plasmodium falciparum [1]) [%],Inhibition (Plasmodium falciparum [2]) [%],Inhibition (HepG2) [%]
O=C(/C=C/c1ccc(Cl)c(Cl)c1)NCCCCCN1CCC(c2c[nH]c3ccccc23)CC1,99,7,33
COc1ccccc1-c1nc2nc(N)nc(N)c2nc1-c1ccccc1OC,84,1,27
CC(NC(=O)c1ccc(O)c(-c2ccc(Cl)c(Cl)c2)c1)C(=O)NC1CCCCC1 (centres undefined),96,82,0
CCOc1cc(C(=O)NC2CCN(Cc3ccccc3)CC2)ccc1-c1nc2cc(Cl)c(Cl)cc2[nH]1,100,99,24
C=CCc1ccccc1OCC(O)CN(C1CCCCC1)C1CCCCC1.Cl (centres undefined),93,84,50
CNCCNCc1cccc(-c2ccc(-c3nc4cc(C(F)(F)F)ccc4[nH]3)s2)c1.O=C(O)C(F)(F)F,98,85,31
CCN(CC)CCN(Cc1ccc(-c2ccc(C(F)(F)F)cc2)cc1)C(=O)Cn1c(/C=C/c2ccco2)nc(=O)c2ccccc21.O=C(O)C(O)C(O)C(=O)O,94,86,28
c1ccc(Oc2ccc(Nc3ccnc(Nc4ccc(CN5CCOCC5)cc4)n3)cc2)cc1,92,38,46
COc1ccc(NC(=O)NC2CCN(c3ccnc4cc(Cl)ccc34)C2)cc1.O=C(O)C(F)(F)F (centres undefined),100,69,10
CCOC(=O)C1=C(C)NC(C)=C(C(=O)OCC)C1(C(=O)OCc1ccccc1)c1cccc(C(F)(F)F)c1,88,60,0
CC(C)CNCc1cccc(-c2ccccc2CN(C(=O)NCCc2ccccc2)C2CCN(Cc3ccccc3)CC2)c1.O=C(O)C(F)(F)F,89,82,42
Fc1ccc2[nH]c(-c3cccc(-c4cccc(CN5CCN(c6ccncc6)CC5)c4)c3)nc2c1.O=C(O)C(F)(F)F,100,99,71
CC(C)c1cc2c(ccc3nc(N)nc(N)c32)[nH]1,93,4,49
CCOC(=O)N1CCN(C(=O)Nc2ccc(Cl)cc2)CC1,92,0,4
Cc1cnc2ccc(NS(=O)(=O)c3sc4ccc(Cl)cc4c3C)cc2c1N1CCNCC1.Cl,99,0,0
CCOC(=O)c1cnc2c(OC)cc(OC)c(Cl)c2c1Nc1cccc(C)c1C,100,99,5
CN1CCN(CC(=O)Nc2cccc(-c3ccc(-c4nc5cc(C(F)(F)F)ccc5[nH]4)cc3)c2)CC1,100,94,37
CC(=NNC(S)=NC(c1ccccc1)c1ccccc1)c1ccccn1,98,97,45
Cn1c(-c2ccccc2)cc2c3c(=O)cc(C(F)(F)F)[nH]c3ccc21,95,49,21
Cl.Oc1ccc2ccccc2c1CNC1CCCCCC1,83,33,9
Nc1ncc(-c2ccc(Cl)c(Cl)c2)c(N)n1,94,0,65

Compound,Inhibition (Plasmodium falciparum [1]) [%],Inhibition (Plasmodium falciparum [2]) [%],Inhibition (HepG2) [%]
Cn1nccc1C(=O)NCCNCc1cccc(-c2cccc(-c3nc4cc(F)ccc4[nH]3)c2)c1.O=C(O)C(F)(F)F,100,7,38
O=C(c1cc(-c2cccs2)n[nH]1)N1CCN(S(=O)(=O)c2ccc(Cl)cc2)CC1,96,95,0
Cc1ccc(-c2cccc3c(NC(=O)Nc4ccc5nccc(N6CCN(C)CC6)c5c4)cccc23)cn1.Cl,90,89,6
CCOc1ccc(-c2nonc2NC(=O)c2ccccc2Cl)cc1OCC,100,100,3
COc1ccc(-c2ccc(NC(=O)c3ccccc3)cc2)cc1CN1CCCN(C)CC1.O=C(O)C(F)(F)F,92,17,24
CCC(C)NC(=O)Cn1c2ncccc2c(=O)n1-c1ccc(C)cc1 (centres undefined),95,63,4
Cc1ccc(N2CCN(CCCCNC(=O)c3ccc(NC(=O)c4ccc(Cl)cc4)cc3)CC2)c(C)c1,95,20,30
Fc1ccc2[nH]c(-c3ccccc3)nc2c1CN1CCC(N2CCCC2)CC1.O=CO,100,30,2
Cc1nc(-c2ccc(-c3ccc(C(=O)Nc4ccc(C(C)C)c(OCCN(C)C)c4)cc3)c(C)c2)no1.O=C(O)C(=O)O,99,45,49
CN1CCN(c2cc3c(Nc4ccc5c(cnn5Cc5ccccc5)c4)ncnc3cn2)CC1,88,35,9
CCC(CC)N1CCN(CC(=O)Nc2ccc([N+](=O)[O-])cc2C(=O)Nc2cccc(OC)c2)CC1,100,35,35
O=C(O)C(F)(F)F.c1ccc2c(c1)CN(CC1CC1)CC1(CCN(Cc3c[nH]c4cnccc34)CC1)O2,100,14,30
Cl.O=C(c1ccc(Cl)c(Cl)c1)N1CCc2c([nH]c3ccccc23)C1CN1CCCC1 (centres undefined),94,16,83
CC1(C)Cc2c(oc3ncn(CCn4cnc5oc6c(c5c4=N)CC(C)(C)SC6)c(=N)c23)CS1,98,93,0
O=C(O)C(F)(F)F.OC1CCCN(Cc2ccc(-c3cccc(-c4nc5ccccc5[nH]4)c3)cc2)C1 (centres undefined),86,0,14
CS(=O)(=O)Cc1ccc(Nc2nccc(-c3c(-c4cccc(C(=O)Nc5c(F)cccc5F)c4)nn4ccccc34)n2)cc1,96,92,85
O=C(CNCC1CCCCC1)Nc1cc(C(F)(F)F)ccc1Cl,86,67,1
FC(F)(F)c1cccc(Nc2nc3nonc3nc2NC2C3CC4CC(C3)CC2C4)c1 (centres undefined),100,100,72
CNC(=O)c1cncc(/C=C/c2ccccc2S(N)(=O)=O)c1,100,77,17
O=C(Cc1c[nH]cn1)Nc1ccc(-c2ccc(-c3nc4cc(F)ccc4[nH]3)cc2)cc1,100,91,39
CC(C)NCc1ccc(-c2cccc(-c3nc4cc(F)ccc4[nH]3)c2)cc1.O=C(O)C(F)(F)F,100,96,14

Compound,Inhibition (Plasmodium falciparum [1]) [%],Inhibition (Plasmodium falciparum [2]) [%],Inhibition (HepG2) [%]
CCOc1cc(C(=O)N[C@@H](Cc2ccccc2)[C@H](O)CNCc2cc(OC)cc(OC)c2)cc(N2CCCCS2(=O)=O)c1.Cl,100,98,0
O=C(Nc1cccc(N2CCC(NCc3cnn(-c4cccc(F)c4)c3)CC2)c1)c1ccncc1,84,40,50
CC(C)(C)c1ccc2[nH]c(-c3ccc(/C=C/C(=O)NC4CCN(Cc5ccccc5)CC4)cc3)nc2c1,100,96,45
Br.Cc1ccc2ccccc2c1CCCON1C(=N)N=C(N)NC1(C)C,95,97,65
COc1ccc2nc(C)cc(Nc3ccc(N4CCN(C)CC4)cc3)c2c1,100,3,1
O=C(/C=C/c1ccc(Cl)c(Cl)c1)NCCCCCN1CCC(CCNC(=O)Cc2ccc(Cl)cc2)CC1,83,0,45
CCNCc1cccc(-c2ccc3ccnc(N)c3c2)c1,100,98,17
CC(C)(C)c1ccc(N2C(N)=NC(N)=NC2(C)C)cc1.Cl,93,0,27
O=C(CSc1nccn1C1CCCC1)Nc1cc(C(F)(F)F)ccc1Cl,96,94,0
O=C(Nc1ccc(Cl)cc1)Nc1cccc(-c2cccc(-c3nc4cc(F)ccc4[nH]3)c2)c1,100,84,79
CC1(C)S(=O)(=O)CC(O)CS1(=O)=O,98,9,8
Cc1cc(Br)cnc1CCCCNC1=NC(=O)CN1C,95,26,63
CCOC(=O)c1cn(CC)c2cc(N3CCCCCC3)c(F)cc2c1=O,94,89,0
Cc1cc2nc(-c3cc(Br)ccc3O)c(-c3cc(Br)ccc3O)nc2cc1C,96,12,2
CCCC(C)NC[C@@H](O)[C@H](Cc1ccccc1)NC(=O)c1cc(C2CCCC2)cc(N2CCCCS2(=O)=O)c1.Cl (some centres undefined),98,99,8
CC(C)OCCCNC(=O)c1nc(-c2cccc(C(F)(F)F)c2)sc1C(C)C,94,34,0
CCc1nc(N)nc(N)c1-c1ccc(C(C)C)cc1,92,0,3
COc1ccc(C(=O)N2CCC3(CC2)C(=O)N(CC(=O)NCC2CCCCC2)CN3c2ccccc2)c(OC)c1,100,99,6
CCOc1ccc(N2C(N)=NC(N)=NC2(C)C)cc1.Cl,95,0,10
COc1ccc2nccc([C@@H](O)CN3CCC(NC(=O)CCC(=O)c4cc(C(C)(C)C)ccc4OC)CC3)c2c1,94,51,26
COc1ccccc1NC(=O)Nc1cccc(-c2cccc(-c3nc4cc(C(F)(F)F)ccc4[nH]3)c2)c1,100,97,21
